Assay results published in paper PMC7862700, “An all-to-all approach to the identification of sequence-specific readers for epigenetic DNA modifications on cytosine”.

Assays:
Experiment in all cases: DAPPL (digital affinity profiling via proximity ligation, sequencing); 10 mM Tris-HCl pH 7.5, 50 mM NaCl, 1 mM DTT, 4% glycerol, room temperature, 30 min; GST-TFs on glutathione beads, 16-mer random dsDNA library, 0.1% formaldehyde crosslink after washing; high values mean tight binding
FLI1 = biological target: T1, FLI1 (Homo sapiens, UniProt Q01543 1-452); conditions: protein: recombinant; tags: N-terminal GST; dsDNA, one strand shown
T1 sequence: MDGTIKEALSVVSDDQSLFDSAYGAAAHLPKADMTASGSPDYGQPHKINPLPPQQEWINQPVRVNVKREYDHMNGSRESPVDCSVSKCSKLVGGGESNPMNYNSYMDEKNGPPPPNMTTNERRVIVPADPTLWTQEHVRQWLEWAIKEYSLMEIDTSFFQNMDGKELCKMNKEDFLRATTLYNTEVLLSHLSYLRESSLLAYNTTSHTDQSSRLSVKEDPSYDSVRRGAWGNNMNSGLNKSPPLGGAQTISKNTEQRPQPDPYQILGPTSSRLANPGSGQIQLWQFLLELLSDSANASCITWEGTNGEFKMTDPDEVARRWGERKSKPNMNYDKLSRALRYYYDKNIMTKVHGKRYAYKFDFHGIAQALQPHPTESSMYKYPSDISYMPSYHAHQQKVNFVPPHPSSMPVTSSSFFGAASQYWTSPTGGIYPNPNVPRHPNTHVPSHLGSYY
How it was run: (§1)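 Binding signal is given per hexamer as its read frequency for a factor divided by its frequency in the tag-only sample. GST-fused human transcription factors were expressed in yeast, captured on glutathione beads, barcoded with DNA and pooled with that sample, then incubated with 200 nmole of a 16-mer random double-stranded DNA library in Tris/NaCl/DTT/glycerol buffer for 30 min at room temperature. The pools were then washed, crosslinked, proximity-ligated, amplified by PCR and sequenced on an Illumina NextSeq500.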

GABPA = biological target: T2, GABPA (Homo sapiens, UniProt Q06546 1-454); conditions: protein: recombinant; tags: N-terminal GST; dsDNA, one strand shown
T2 sequence: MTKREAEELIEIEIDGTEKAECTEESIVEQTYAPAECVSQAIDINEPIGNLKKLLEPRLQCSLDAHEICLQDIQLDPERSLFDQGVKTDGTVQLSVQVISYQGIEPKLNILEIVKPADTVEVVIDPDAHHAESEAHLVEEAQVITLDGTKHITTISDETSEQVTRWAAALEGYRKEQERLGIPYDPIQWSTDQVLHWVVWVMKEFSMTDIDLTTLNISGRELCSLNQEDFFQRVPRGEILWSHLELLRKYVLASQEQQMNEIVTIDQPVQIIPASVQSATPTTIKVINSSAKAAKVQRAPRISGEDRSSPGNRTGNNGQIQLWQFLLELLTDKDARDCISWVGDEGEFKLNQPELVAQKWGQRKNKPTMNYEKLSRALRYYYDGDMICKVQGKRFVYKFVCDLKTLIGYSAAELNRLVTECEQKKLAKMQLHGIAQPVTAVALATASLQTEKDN
How it was run: as §1

ELF1 = ELF1 (Homo sapiens, UniProt P32519 1-619); conditions: protein: recombinant; tags: N-terminal GST; dsDNA, one strand shown
How it was run: as §1

SPI1 = SPI1 (Homo sapiens, UniProt P17947 1-270); conditions: protein: recombinant; tags: N-terminal GST; dsDNA, one strand shown
How it was run: as §1

SPIB = SPIB (Homo sapiens, UniProt Q01892 1-262); conditions: protein: recombinant; tags: N-terminal GST; dsDNA, one strand shown
How it was run: as §1

ELK3 = biological target: T3, ELK3 (Homo sapiens, UniProt P41970 1-407); conditions: protein: recombinant; tags: N-terminal GST; dsDNA, one strand shown
T3 sequence: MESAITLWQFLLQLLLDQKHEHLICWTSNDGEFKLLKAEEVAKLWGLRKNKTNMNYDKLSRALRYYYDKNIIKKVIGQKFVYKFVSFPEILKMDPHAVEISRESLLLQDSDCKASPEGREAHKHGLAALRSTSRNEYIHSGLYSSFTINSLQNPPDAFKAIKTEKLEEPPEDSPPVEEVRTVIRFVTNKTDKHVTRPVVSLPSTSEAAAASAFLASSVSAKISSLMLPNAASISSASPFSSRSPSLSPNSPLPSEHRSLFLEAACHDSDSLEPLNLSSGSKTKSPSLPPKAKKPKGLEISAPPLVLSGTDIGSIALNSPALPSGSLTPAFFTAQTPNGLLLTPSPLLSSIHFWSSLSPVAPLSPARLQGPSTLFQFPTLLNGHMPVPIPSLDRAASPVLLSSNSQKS
How it was run: as §1

ETV5 = ETV5 (Homo sapiens, UniProt P41161 1-510); conditions: protein: recombinant; tags: N-terminal GST; dsDNA, one strand shown
How it was run: as §1

HSF1 = HSF1 (Homo sapiens, UniProt Q00613 1-529); conditions: protein: recombinant; tags: N-terminal GST; chain copies: 3; dsDNA, one strand shown
How it was run: as §1

SPIC = biological target: T4, SPIC (Homo sapiens, UniProt Q8N5J4 1-248); conditions: protein: recombinant; tags: N-terminal GST; dsDNA, one strand shown
T4 sequence: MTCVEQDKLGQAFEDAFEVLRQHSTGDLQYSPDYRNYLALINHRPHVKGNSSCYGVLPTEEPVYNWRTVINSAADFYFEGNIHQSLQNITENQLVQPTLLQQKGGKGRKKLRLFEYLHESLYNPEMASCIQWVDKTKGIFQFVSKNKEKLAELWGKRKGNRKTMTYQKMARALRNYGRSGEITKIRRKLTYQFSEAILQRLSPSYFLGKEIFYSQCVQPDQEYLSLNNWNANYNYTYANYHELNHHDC
How it was run: as §1

ELF4 = ELF4 (Homo sapiens, UniProt Q99607 1-663); conditions: protein: recombinant; tags: N-terminal GST; dsDNA, one strand shown
How it was run: as §1

ETV2 = biological target: T5, ETV2 (Homo sapiens, UniProt O00321 1-342); conditions: protein: recombinant; tags: N-terminal GST; dsDNA, one strand shown
T5 sequence: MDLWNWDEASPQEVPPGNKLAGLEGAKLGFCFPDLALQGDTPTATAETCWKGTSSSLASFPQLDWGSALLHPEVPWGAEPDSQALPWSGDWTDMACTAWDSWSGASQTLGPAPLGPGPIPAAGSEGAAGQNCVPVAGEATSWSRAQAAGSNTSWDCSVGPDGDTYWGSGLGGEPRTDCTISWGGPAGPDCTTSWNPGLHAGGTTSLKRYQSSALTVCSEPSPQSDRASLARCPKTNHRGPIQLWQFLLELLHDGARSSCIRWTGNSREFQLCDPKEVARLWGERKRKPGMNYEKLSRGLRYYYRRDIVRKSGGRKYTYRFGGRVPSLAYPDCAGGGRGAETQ
How it was run: as §1

ELF3 = biological target: T6, ELF3 (Homo sapiens, UniProt P78545 1-371); conditions: protein: recombinant; tags: N-terminal GST; dsDNA, one strand shown
T6 sequence: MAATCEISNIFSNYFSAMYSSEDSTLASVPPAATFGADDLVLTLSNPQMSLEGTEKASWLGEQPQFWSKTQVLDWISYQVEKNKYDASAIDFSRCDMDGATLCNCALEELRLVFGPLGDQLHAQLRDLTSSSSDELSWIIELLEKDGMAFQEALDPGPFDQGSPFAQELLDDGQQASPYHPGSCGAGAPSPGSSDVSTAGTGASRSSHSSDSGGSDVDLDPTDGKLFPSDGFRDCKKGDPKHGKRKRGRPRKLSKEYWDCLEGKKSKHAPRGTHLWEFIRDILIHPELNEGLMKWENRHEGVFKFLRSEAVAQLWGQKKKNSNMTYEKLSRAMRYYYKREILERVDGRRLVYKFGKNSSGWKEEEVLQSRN
How it was run: as §1

CRX = CRX (Homo sapiens, UniProt O43186 1-299); conditions: protein: recombinant; tags: N-terminal GST; dsDNA, one strand shown
How it was run: as §1

EHF = biological target: T7, EHF (Homo sapiens, UniProt Q9NZC4 1-300); conditions: protein: recombinant; tags: N-terminal GST; dsDNA, one strand shown
T7 sequence: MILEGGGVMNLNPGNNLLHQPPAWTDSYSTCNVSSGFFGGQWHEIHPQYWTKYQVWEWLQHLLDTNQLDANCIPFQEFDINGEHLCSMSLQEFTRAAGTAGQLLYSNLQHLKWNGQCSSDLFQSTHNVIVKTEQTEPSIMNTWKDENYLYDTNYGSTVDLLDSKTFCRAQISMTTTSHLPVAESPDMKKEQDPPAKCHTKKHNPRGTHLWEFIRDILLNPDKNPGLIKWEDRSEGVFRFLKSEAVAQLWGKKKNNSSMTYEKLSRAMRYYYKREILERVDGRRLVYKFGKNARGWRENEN
How it was run: as §1

FEV = biological target: T8, FEV (Homo sapiens, UniProt Q99581 1-238); conditions: protein: recombinant; tags: N-terminal GST; dsDNA, one strand shown
T8 sequence: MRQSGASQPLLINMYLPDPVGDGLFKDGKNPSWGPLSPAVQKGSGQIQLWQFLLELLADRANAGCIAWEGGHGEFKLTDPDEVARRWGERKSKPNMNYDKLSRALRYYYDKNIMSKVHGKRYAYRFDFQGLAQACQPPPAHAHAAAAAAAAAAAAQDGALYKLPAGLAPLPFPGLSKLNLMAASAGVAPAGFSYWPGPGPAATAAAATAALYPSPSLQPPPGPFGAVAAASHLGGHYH
How it was run: as §1

ELK4 = biological target: T9, ELK4 (Homo sapiens, UniProt P28324-2 1-405); conditions: protein: recombinant; tags: N-terminal GST; dsDNA, one strand shown
T9 sequence: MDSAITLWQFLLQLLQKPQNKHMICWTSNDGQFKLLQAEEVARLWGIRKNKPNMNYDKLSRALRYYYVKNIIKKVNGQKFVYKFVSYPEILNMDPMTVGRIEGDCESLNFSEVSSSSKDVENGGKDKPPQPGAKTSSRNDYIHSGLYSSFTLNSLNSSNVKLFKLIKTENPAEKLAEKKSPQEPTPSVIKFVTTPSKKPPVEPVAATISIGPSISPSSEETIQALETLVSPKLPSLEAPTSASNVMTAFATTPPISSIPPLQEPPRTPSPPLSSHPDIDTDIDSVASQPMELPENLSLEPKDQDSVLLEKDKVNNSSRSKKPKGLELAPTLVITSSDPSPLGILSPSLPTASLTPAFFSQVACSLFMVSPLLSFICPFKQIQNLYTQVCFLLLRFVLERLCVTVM
How it was run: as §1

Sequence of ETV5 (P41161 whole entry): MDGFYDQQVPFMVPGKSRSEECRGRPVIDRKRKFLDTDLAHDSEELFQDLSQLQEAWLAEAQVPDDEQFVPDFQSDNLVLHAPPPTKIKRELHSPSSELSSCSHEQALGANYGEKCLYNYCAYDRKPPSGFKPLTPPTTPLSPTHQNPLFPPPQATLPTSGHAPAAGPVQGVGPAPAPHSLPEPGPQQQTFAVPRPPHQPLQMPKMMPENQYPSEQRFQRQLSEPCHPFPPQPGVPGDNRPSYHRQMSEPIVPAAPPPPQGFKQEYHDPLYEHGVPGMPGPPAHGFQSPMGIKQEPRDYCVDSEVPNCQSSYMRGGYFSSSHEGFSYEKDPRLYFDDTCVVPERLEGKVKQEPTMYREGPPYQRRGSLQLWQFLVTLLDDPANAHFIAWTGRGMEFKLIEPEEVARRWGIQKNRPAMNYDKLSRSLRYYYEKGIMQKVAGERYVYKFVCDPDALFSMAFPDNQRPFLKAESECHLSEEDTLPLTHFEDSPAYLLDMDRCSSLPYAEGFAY
Sequence of CRX (O43186 whole entry): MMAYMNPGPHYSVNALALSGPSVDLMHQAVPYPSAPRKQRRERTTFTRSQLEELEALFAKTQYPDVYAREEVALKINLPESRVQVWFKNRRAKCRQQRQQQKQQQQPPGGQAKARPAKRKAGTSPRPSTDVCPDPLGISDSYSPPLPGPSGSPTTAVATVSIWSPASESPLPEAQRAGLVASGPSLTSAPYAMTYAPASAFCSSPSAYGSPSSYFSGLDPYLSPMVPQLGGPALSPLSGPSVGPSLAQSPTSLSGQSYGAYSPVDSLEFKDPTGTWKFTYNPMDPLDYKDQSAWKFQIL
Sequence of SPIB (Q01892 whole entry): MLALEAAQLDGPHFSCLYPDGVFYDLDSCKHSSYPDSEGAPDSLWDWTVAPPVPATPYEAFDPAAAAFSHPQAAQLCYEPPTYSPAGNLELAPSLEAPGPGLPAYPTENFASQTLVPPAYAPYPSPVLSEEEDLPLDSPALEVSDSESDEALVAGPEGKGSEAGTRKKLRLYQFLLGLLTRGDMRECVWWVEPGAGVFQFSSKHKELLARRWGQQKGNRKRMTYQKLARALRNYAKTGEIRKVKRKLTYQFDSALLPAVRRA
Sequence of HSF1 (Q00613 whole entry): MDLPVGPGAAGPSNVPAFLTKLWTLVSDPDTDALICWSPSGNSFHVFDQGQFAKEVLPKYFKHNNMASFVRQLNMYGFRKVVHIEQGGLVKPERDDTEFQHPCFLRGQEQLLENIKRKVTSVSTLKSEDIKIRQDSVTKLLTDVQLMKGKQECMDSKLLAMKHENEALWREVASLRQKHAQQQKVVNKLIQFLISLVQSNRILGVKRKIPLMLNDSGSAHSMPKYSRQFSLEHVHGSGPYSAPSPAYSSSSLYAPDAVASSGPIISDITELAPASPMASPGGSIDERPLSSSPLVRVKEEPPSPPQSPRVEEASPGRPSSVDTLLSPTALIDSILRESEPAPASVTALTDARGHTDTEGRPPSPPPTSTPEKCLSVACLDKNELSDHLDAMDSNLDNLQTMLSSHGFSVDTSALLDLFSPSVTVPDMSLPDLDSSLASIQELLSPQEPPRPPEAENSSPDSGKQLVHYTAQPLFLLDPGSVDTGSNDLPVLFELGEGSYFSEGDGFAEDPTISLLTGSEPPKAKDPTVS
Sequence of ELF1 (P32519 whole entry): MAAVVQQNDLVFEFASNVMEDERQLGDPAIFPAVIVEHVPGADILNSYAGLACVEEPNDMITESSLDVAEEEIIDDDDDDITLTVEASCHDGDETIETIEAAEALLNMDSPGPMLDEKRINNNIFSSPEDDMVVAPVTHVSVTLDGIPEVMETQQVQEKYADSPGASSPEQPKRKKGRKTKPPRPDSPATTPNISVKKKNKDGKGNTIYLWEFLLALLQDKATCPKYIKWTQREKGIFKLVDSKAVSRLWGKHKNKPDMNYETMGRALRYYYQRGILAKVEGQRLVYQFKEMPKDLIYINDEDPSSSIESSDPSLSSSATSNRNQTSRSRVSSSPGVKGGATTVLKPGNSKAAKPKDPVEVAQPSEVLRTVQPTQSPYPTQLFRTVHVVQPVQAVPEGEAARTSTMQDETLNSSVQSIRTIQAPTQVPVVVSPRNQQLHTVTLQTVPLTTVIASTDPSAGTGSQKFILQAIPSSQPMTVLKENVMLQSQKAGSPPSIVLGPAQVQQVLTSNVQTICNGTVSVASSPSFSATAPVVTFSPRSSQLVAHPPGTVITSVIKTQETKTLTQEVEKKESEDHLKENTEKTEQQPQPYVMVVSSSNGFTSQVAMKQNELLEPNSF
Sequence of ELF4 (Q99607 whole entry): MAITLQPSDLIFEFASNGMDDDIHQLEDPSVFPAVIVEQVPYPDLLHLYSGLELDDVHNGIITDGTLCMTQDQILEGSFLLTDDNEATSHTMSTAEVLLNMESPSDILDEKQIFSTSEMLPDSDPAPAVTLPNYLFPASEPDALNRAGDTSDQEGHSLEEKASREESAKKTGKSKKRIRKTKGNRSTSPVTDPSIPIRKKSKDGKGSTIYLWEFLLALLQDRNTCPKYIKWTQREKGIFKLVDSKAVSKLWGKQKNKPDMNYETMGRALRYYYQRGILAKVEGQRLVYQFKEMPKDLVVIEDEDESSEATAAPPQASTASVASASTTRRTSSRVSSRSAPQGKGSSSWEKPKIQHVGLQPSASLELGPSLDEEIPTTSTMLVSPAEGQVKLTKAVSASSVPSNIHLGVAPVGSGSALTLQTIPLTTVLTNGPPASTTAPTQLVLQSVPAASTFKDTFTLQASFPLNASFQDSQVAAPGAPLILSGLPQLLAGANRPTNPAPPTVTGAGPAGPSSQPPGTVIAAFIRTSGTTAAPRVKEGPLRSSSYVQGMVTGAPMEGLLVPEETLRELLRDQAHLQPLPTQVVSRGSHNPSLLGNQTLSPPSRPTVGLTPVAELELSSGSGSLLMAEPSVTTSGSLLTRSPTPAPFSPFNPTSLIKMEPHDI

Sequence | binding signal (FLI1) | binding signal (GABPA) | binding signal (ELF1) | binding signal (SPI1) | binding signal (SPIB) | binding signal (ELK3) | binding signal (ETV5) | binding signal (HSF1) | binding signal (SPIC) | binding signal (ELF4) | binding signal (ETV2) | binding signal (ELF3) | binding signal (CRX) | binding signal (EHF) | binding signal (FEV) | binding signal (ELK4)
TTTAGT | 1.13 fold enrichment (6-mer frequency, TF over GST control) | 1.11 fold enrichment (6-mer frequency, TF over GST control) | 1.11 fold enrichment (6-mer frequency, TF over GST control) | 1.07 fold enrichment (6-mer frequency, TF over GST control) | 1.12 fold enrichment (6-mer frequency, TF over GST control) | 1.11 fold enrichment (6-mer frequency, TF over GST control) | 1.04 fold enrichment (6-mer frequency, TF over GST control) | 1.2 fold enrichment (6-mer frequency, TF over GST control) | 1.15 fold enrichment (6-mer frequency, TF over GST control) | 1.04 fold enrichment (6-mer frequency, TF over GST control) | 1.23 fold enrichment (6-mer frequency, TF over GST control) | 1.04 fold enrichment (6-mer frequency, TF over GST control) | 1.55 fold enrichment (6-mer frequency, TF over GST control) | – | – | –
AAGGCT | 1.03 fold enrichment (6-mer frequency, TF over GST control) | 1.12 fold enrichment (6-mer frequency, TF over GST control) | 1.1 fold enrichment (6-mer frequency, TF over GST control) | – | 1.01 fold enrichment (6-mer frequency, TF over GST control) | 1.1 fold enrichment (6-mer frequency, TF over GST control) | 1.01 fold enrichment (6-mer frequency, TF over GST control) | 1.1 fold enrichment (6-mer frequency, TF over GST control) | 1.06 fold enrichment (6-mer frequency, TF over GST control) | – | 1.15 fold enrichment (6-mer frequency, TF over GST control) | 1.02 fold enrichment (6-mer frequency, TF over GST control) | 1.43 fold enrichment (6-mer frequency, TF over GST control) | 1.02 fold enrichment (6-mer frequency, TF over GST control) | 1.05 fold enrichment (6-mer frequency, TF over GST control) | 1 fold enrichment (6-mer frequency, TF over GST control)
